From PubChem BioAssay come the findings set out here.

A short description of assay [1]: compounds altering viability of human ES cells (AID 493140).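 Also: cells exposed to compounds for four days before counting.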 Conditions: human embryonic stem cell survival screen; stronger effect = higher value.
The nature of assay [2]: viability loss with induced miR-34 in A549 – imaging, A549 dox-inducible miR-34, nuclei and caspase counts, primary screen (AID 1347080;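 active = compounds whose cell count with miR-34 switched on is under 0.7 times the count with it off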). As to conditions: A549 miR-34 inducible, Hoechst nuclei count, 48 h.
Assay [3] is described as follows: chitosan synthesis blockers in C. neoformans – flow cytometry, Cibacron Brilliant Red staining (AID 1347148).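 Also: compound exposure lasted three days at 37 degrees C.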 Conditions: Cryptococcus neoformans chitosan, stronger effect = lower value; at 10 µM unless noted.
Assay [4] can be described thus: compounds altering HSF1 focus formation in cells – imaging, Selleck Cancer Library (AID 1347162; in the data active = plate-normalised HSF1 focus index below about 0.46). Conditions: human cells, HSF1 nuclear foci imaging, at 10 µM; SSMD: measured here: HSF1 foci SSMD mean; cell count: measured here: cell number; plate-normalised HSF1 focus index: stronger effect = lower value.
Assay [5] in a line: blockers of cellular phospholipid synthesis – cell-based, LOPAC library, screen 4, primary screen (AID 1347384). As to conditions: animal cells, phospholipid biosynthesis inhibition screen; at 10 µM.
The nature of assay [6]: galactose survival enhancers in mitochondrial complex I cybrids – cell-based, galactose medium, ATP luminescence, primary screen (AID 1645843;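 active = z-score of at least 1.8 in each of two replicates, scored against plate mean and spread of sample wells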;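 also: positive z means more ATP and so rescue of galactose-driven cybrid death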). As to conditions: complex I mutant cybrid cells, 72 h, stronger effect = higher value.
A short description of assay [7]: P. berghei load reduction in hepatocytes – cell-based, HepG2, luciferase luminescence, HepG2 viability, primary screen (AID 624349; in the data active = parasite load remaining mostly below about 12%, no sharp cut-off; inactive = mostly above about 10%;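 also: 100% = mean of DMSO negative control wells on the same plate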). As to conditions: P. berghei liver stage in HepG2, luciferase luminescence, concentration not given here; parasite load remaining: stronger effect = lower value; viability: measured here: HepG2 viability without parasites.
Assay [8] is described as follows: MELAS cybrid and Rieske KO viability enhancers – cell-based, MELAS cybrids, Rieske KO mouse fibroblasts, CellTiter-Glo, primary screen (AID 1508586;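 active = mean z-score across replicates of 1.96 or higher in either the MELAS or the Rieske mutant cell line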;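 also: z relative to plate mean and SD of compound and empty wells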). Conditions: low glucose.
Setting [9] is: stronger effect = lower value, cell number ratio, induced over uninduced.
The mark [10] stands for this setting: measured here: relative caspase fold change +Dox/-Dox.
[11] abbreviates: measured here: total cells with miR-34 induction, stronger effect = lower value.
The mark [12] stands for this setting: measured here: total cells without miR-34 induction.

Molecules are shown by their SMILES. Where “and” joins values, the source holds several entries; their conditions need not be identical. Equal entries are not always repeated. Calls of active or inactive are those of the source. Unless noted, no rule for the calls is given here.

Take `COCc1cc(O)c(O)c(O)c1-c1c(COC)cc(O)c(O)c1O`: in assay [1], the survival was 106 (inactive). Also, the fold change in assay [2] (setting [9]) was 1.2 (inactive); in assay [2] (setting [10]) it was 0.626. The cell count in assay [2] (setting [11]) worked out at 3710; in assay [2] (setting [12]) it was 3100. Moreover, the fold fluorescence in assay [3] was 5.4 [at 147.8 µM] (inactive).

For the compound `CCCCCCCCCCCCCC(=O)N[C@@H](C)[C@H](O)c1ccccc1`, the survival in assay [1] is 95 (inactive). The fold change in assay [2] (setting [9]) is 0.995 (inactive); in assay [2] (setting [10]), 0.985. Further, the cell count was 6160 in assay [2] (setting [11]) and 6200 in assay [2] (setting [12]). For the same compound, in assay [3], the fold fluorescence is 3.67 (inactive) and 4.53 (inactive).

Consider `CCCC(=O)Nc1nc2c(ncn2C2O[C@H]3COP(=O)(O)O[C@@H]3[C@@H]2OC(=O)CCC)c(=O)[nH]1` (stereo partly specified), for which the fold change in assay [2] (setting [9]) is 1.02 (inactive); in assay [2] (setting [10]), 0.664. In addition, the values for the cell count in assay [2] (setting [11]) and in assay [2] (setting [12]) were 5430 and 5330, respectively. For the same compound, the fold fluorescence in assay [3] was 6.9 [at 103 µM] (inactive).

As to `N#CC(C#N)=C(N)/C(C#N)=C/c1ccc2[nH]ccc2c1`, the survival in assay [1] is 107 (inactive). Further, the fold change in assay [2] (setting [9]) was 1.01 (inactive); in assay [2] (setting [10]), 0.81. For the same compound, the cell count in assay [2] (setting [11]) is 5080; in assay [2] (setting [12]) it was 5030. Besides, the fold fluorescence in assay [3] is 3.69 [at 192.8 µM] (inactive).

With `CCCC(=O)O`, the fold change was 0.924 (inactive) in assay [2] (setting [9]) and 0.39 in assay [2] (setting [10]). The results for the cell count in assay [2] (setting [11]), in assay [2] (setting [12]) and in assay [4] were 4770, 5160 and 7190, respectively. The compound further registered an SSMD in assay [4] of 1.8. Moreover, in assay [4], the plate-normalised HSF1 focus index was 1.11 (inactive).

As for `O=C(Nc1ccc2[nH]ncc2c1)C1CCC1`, the fold change in assay [2] (setting [9]) was 1.01 (inactive); in assay [2] (setting [10]) it was 1.17. Also, the cell count in assay [2] (setting [11]) was 9900; in assay [2] (setting [12]), 9790. Moreover, the result in assay [5] was inactive. Also, in assay [6], the z-score is 0.43 (inactive).

In the case of `CO/N=C(\C(=O)N[C@@H]1C(=O)N2C(C(=O)O)=C(COC(C)=O)CS[C@H]12)c1csc(N)n1`, the parasite load remaining in assay [7] is 16.7% (inactive). In addition, the viability in assay [7] worked out at 71.5%. For the same compound, the fold change was 0.894 (inactive) in assay [2] (setting [9]) and 1.17 in assay [2] (setting [10]). Further, the cell count in assay [2] (setting [11]) worked out at 9420; in assay [2] (setting [12]), 10500. Moreover, the result in assay [5] was inactive. The z-score is 0.329 (inactive) in assay [8] (MELAS cybrid survival, CellTiter-Glo 48 h, stronger effect = higher value); 0.781 in assay [8] (Rieske KO mouse fibroblast survival, CellTiter-Glo 72 h); -0.18 (inactive) in assay [6].

In the case of `CCCCCC(=O)/C=C/C=C\CCCCCCCC(=O)O`, the survival in assay [1] was 99.8 (inactive). Also, the fold change in assay [2] (setting [9]) is 0.995 (inactive); in assay [2] (setting [10]), 1.29. In addition, the results for the cell count in assay [2] (setting [11]) and in assay [2] (setting [12]) were 5630 and 5650, respectively. The fold fluorescence in assay [3] was 4.25 [at 1 µM] (inactive).

As to `Cc1oc(S(=O)(=O)N2CCCCC2)cc1NC(=O)Nc1ccccc1`, the fold change in assay [2] (setting [9]) was 0.9 (inactive); in assay [2] (setting [10]) it was 1.24. Further, the values for the cell count in assay [2] (setting [11]), in assay [2] (setting [12]) and in assay [4] were 5590, 6210 and 6950, respectively. In assay [4], this compound yielded an SSMD of 2.84. For the same compound, the plate-normalised HSF1 focus index in assay [4] was 1.17 (inactive).

Regarding `O=C(CCc1ccncc1)NNC(=O)N1Cc2ccccc2Oc2ccc(Cl)cc21`, the fold change in assay [2] (setting [9]) is 1.04 (inactive); in assay [2] (setting [10]), 1.18. Further, the cell count worked out at 8820 in assay [2] (setting [11]) and 8460 in assay [2] (setting [12]). For the same compound, the compound was classed as inactive in assay [5]. The z-score in assay [6] is -0.355 (inactive).

Turning to `CCCCC[C@H](O)/C=C/C=C\C/C=C\C/C=C\CCCC(=O)O`, the survival in assay [1] is 53.7 (inactive). Besides, the fold change is 1.03 (inactive) in assay [2] (setting [9]) and 1.58 in assay [2] (setting [10]). For the same compound, the cell count was found to be 5880 in assay [2] (setting [11]) and 5700 in assay [2] (setting [12]). Moreover, the fold fluorescence in assay [3] was 4.64 [at 1 µM] (inactive).
